Bioassay records as filed in PubChem BioAssay.
A selection: hits, their analogues and other compounds. The true share with any hit is near 3.5%.
GPR151 ag: activates the human receptor GPR151; AID 1508602; Q8TDV0; 1% of 650,000 active; PathHunter beta-arrestin GPR151 cells, luminescence; activation, % at 11.2 µM; in the data active means activation above about 4.9%;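 further: 0% = median of compound wells and 100% = cells with positive control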
Target sequence (Q8TDV0 whole entry, looked up): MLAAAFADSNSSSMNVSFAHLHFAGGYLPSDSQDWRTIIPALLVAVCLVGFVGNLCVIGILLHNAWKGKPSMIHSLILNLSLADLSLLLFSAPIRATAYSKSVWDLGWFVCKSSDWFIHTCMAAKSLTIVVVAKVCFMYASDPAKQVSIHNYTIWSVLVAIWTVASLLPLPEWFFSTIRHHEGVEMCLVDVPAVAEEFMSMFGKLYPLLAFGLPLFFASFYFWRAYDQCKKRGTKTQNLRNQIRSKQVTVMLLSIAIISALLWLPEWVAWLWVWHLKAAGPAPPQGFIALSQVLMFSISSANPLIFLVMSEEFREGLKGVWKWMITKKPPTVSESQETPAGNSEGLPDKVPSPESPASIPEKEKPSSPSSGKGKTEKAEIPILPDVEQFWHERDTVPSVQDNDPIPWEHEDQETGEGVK
MITF inh: human MITF inhibition, primary screen. 0.91% of 650,000 active. AlphaScreen MITF homodimerization, bead proximity signal. AID 1259374. inhibition, % at 2.6 µM; in the data active means inhibition above about 50%;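 further: 0% = vehicle wells with protein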
FBW7 activator: activators of human E3 ligase FBW7; Q969H0; AlphaScreen FBW7–phospho-cyclin E peptide binding, activator screen; normalized activity (activation), % at 26.1 µM; 0.13% of 650,000 active; AID 1259310; in the data active means normalized activity above about 1.9%;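 further: purified mutant Fbw7 with reduced substrate affinity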
TEAD-YAP inh: TEAD-YAP interaction inhibition | 1.4% of 640,000 active | AID 1259422 | inhibition, % at 9.12 µM | HEK-TIYL cells, TEAD-Gal4/YAP UAS-luciferase luminescence; in the data active means inhibition above about 32%;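 further: 0% = median of test compound wells and 100% = reference inhibitor wells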
* hit, by the source's call.

SMILES	GPR151 ag	MITF inh	FBW7 activator	TEAD-YAP inh
Cc1cc(NC(=O)CCN2CCN(C/C=C/c3ccccc3)CC2)ccc1Br	1	3	0	15
CCOc1ccc(N(C(C)C(=O)Nc2ccccc2C(=O)OC)S(C)(=O)=O)cc1 (stereo not drawn)	-1	-10	0	35*
CN1CCN(C(c2ccccn2)c2cc(Cl)c3cccnc3c2O)CC1 (stereo not drawn)	1	28	0	7
O=C(NN1C(=O)CCC1=O)c1ccccc1O	3	-17	0	47*
CCN(C(=O)c1coc(=O)c2ccccc12)c1ccccc1F	2	11	0	35*
c1cncc(Nc2nc(NCc3nc4ccccc4[nH]3)c3ncn(C4CCCCC4)c3n2)c1	-1	2	0	70*
N#Cc1ccsc1NC(=O)c1cccc2ccccc12	1	-5	0	47*
COc1ccc(NC(=O)/C(Cl)=C\c2ccccc2)cc1	-2	23	0	45*
COc1cc(/C=C(\C#N)C(=O)Nc2cccc(C)c2)cc([N+](=O)[O-])c1O	-1	4	0	-4
O=C(Nc1cc(C(=O)Nc2ccc(S(=O)(=O)O)cc2S(=O)(=O)O)cc(C(=O)Nc2ccc(S(=O)(=O)O)cc2S(=O)(=O)O)c1)Nc1cc(C(=O)Nc2ccc(S(=O)(=O)O)cc2S(=O)(=O)O)cc(C(=O)Nc2ccc(S(=O)(=O)O)cc2S(=O)(=O)O)c1	-2	24	0	-9
COc1cccc(/C=N/NC(=O)COc2ccc(-c3ccccc3)cc2)c1O	3	12	0	10
CC(=O)N(C)C1=C(N2CCCC2)C(=O)c2ccccc2C1=O	-4	-9	0	94*
C(=C\c1nc2ccccc2[nH]1)/c1ccccc1	-10	-7	0	80*
O=C(CC(O)(C(F)(F)F)C(F)(F)F)Nc1cccc(C(F)(F)F)c1	2	56*	1	84*
Cc1cc(O)ccc1NC(=O)c1ccccc1	-1	-8	0	3
CN(c1ccc(C(=O)NCc2ccccn2)cc1)S(=O)(=O)c1ccccc1	2	1	0	-2
Cc1ccc(C(=O)C(C)OC(=O)c2ccc3c(c2)C(=O)N(C2CCCCC2)C3=O)cc1 (stereo not drawn)	0	4	0	10
COc1cc(/C=N/NC(=O)C(C)n2nnc3ccccc32)ccc1OCC(N)=O (stereo not drawn)	1	12	0	7
OCCn1c(Cc2ccccc2)nc2ccccc21	-11	4	0	98*
Cc1cc(O)ccc1N/C=C/C(=O)c1ccccc1	-3	-5	0	74*
Nc1nc2c(c3c1C(=O)NC3=O)CCC2	-1	5	0	9
COc1cccc(CC2(CO)CCN(C(=O)Cn3cnnn3)CC2)c1	-2	11	0	4
COc1ccc(OC)c(CNc2ncc(-c3cccc(Cl)c3)n2C)c1	-1	37	0	45*
Fc1ccc(Nc2nccc(-c3cncc(N4CCOCC4)c3)n2)cc1	0	20	1	68*
c1ccc(Nc2nc(Nc3ccc4ncccc4c3)nc3c2ncn3-c2ccsc2)cc1	3	10	0	57*
SMILES	GPR151 ag	MITF inh	FBW7 activator	TEAD-YAP inh
C=CCN1C(=O)/C(=C/c2ccc(OC(C)C(=O)O)c(OCC)c2)C(=O)NC1=S (stereo not drawn)	0	5	0	-1
O=C(Nc1ccc(Cl)c(-c2nc3ccccc3o2)c1)c1cccnc1	1	15	0	-3
CCN1CCN(Cc2cn[nH]c2-c2ccc(C)c(C)c2)[C@@H](C)C1=O	-1	2	0	3
CS(=O)(=O)c1ncc(Cl)c(C(=O)C(C#N)c2nc3ccccc3s2)n1 (stereo not drawn)	0	4	0	74*
COc1cc(C(C)=O)ccc1OCC(O)CNCC1(N2CCCCC2)CCCCC1 (stereo not drawn)	-2	42	0	2
Cc1ccc2nc(-c3ccc(N)cc3)sc2c1	-7	18	0	86*
Nc1ccc(Oc2ccc3c(c2)C(=O)N(c2cccc(N)c2)C3=O)cc1	1	10	3.4*	-27
CNC(=O)c1ccccc1Nc1cc(Nc2ccc(C(=O)N(C)C)cn2)ncc1C(F)(F)F	-1	-4	0	84*
CC(=O)Nc1cccc(Oc2nnc(-c3ccc(C)cc3)c3ccccc23)c1	0	-8	0	2
Cc1ccc(C(=O)Nc2ccc(O)c(C)c2)cc1	-5	-5	0	93*
Oc1ccc2cc(Br)ccc2c1Br	0	24	2.1*	-6
O=C(CSc1nnc(NC(=O)Cc2ccccc2)s1)NCC1CCCO1 (stereo not drawn)	-1	-6	0	-7
COc1ccc(/C=C2\C=C(c3ccccc3)N(c3ccc(C)cc3C)C2=O)cc1	0	27	1	45*
Cn1cnnc1SCC(=O)Nc1ccc(C(N)=O)cc1	-1	10	0	33*
O=C1CC(c2ccc3c(c2)OCCO3)Oc2ccc([N+](=O)[O-])cc21 (stereo not drawn)	-1	17	0	52*
Clc1ccccc1-c1cnn2c(NCCc3cccnc3)ccnc12	2	-2	0	65*
Cc1c(C(=O)NC(=S)Nc2ccc(N3CCCCC3)c(Cl)c2)oc2ccccc12	1	-6	0	7
COc1ccc(Cl)cc1C(=O)Nc1nc2ccccc2[nH]1	-10	0	0	66*
CC[C@H](C)[C@H](NC(N)=O)C(=O)OCCOc1cc(C)ccc1C	-1	17	0	6
COc1ccc(C)cc1NC(=O)C(C)c1ccccc1 (stereo not drawn)	0	-5	0	-12
Nc1ccc(NC(=S)NC2CCCCC2)cc1[N+](=O)[O-]	1	11	-1	-26
Cc1ccc2c(c1)C1(NN=C(c3ccccc3O)S1)C(=O)N2 (stereo not drawn)	0	3	0	54*
Cc1nc(SCc2ccccc2F)c2c(=O)n(C)c(=O)n(C)c2n1	0	-1	0	-3
CN(C)CCNc1ccnc2c(-c3cc4ccccc4o3)cnn12	-2	-2	1	68*
COc1ccc(S(=O)(=O)NC(C)(C)C)cc1I	0	23	1	-7
SMILES	GPR151 ag	MITF inh	FBW7 activator	TEAD-YAP inh
Cc1cc(Cl)c(S(=O)(=O)N2CCSCC2)cc1OCC(=O)NC1CCCCC1	-2	11	1	38*
Brc1cccc(Cn2nnc(-c3ccccc3)n2)c1	0	5	0	-6
CCCNc1cc(C)nc(Oc2ccccc2)n1	1	-9	0	80*
O=C(NCCOc1ccccc1)c1csc(Nc2cnccn2)n1	0	-13	0	-22
O=c1[nH]c(-c2ccccc2O)nc2sc3c(c12)CCCC3	-1	11	1	-5
Cc1ccc(NC(=O)/C(C#N)=C/c2ccccc2O)cc1	2	-16	0	49*
C=CCN1C(=O)/C(=C/c2ccc(N(C)C)cc2)SC1=S	0	6	0	1
O=C(c1ccccc1-c1ccccc1)N1CCC(c2cccnc2)CC1	2	9	0	-1
Cc1cc(SCC(=O)Nc2ccccc2F)nc2ccc(F)cc12	0	9	0	7
O=S(=O)(c1ccc(Cl)cc1)N1CCN(Cc2ccc(F)cc2)CC1	1	1	0	-3
Cc1cccc(CN2CCN(C(=O)CCl)CC2)c1	2	2	0	38*
